D1 antag: antagonists of human D1 dopamine receptor; P21728; HEK293 TREx D1 cells, calcium flux, dopamine EC80; active compounds read low; activity change, negative = inhibition, % at 10 µM; 360,000 tested, 3.2% active; in the data active means activity change below about -30%; further: on the % scale 0 is the no-effect control and ±100 the full control effect
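Allosteric or orthosteric antagonism assessed as attenuation of the calcium response to EC80 dopamine, added 180 s after compound, in induced HEK293 Trex D1 cells loaded with no-wash calcium dye.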
D1 ag: activates the human D1 dopamine receptor; P21728; activation, % at 2 µM; 360,000 tested, 1% active; HEK293 T-REx D1 cells, calcium flux, agonist mode; further: 0% is about no effect
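Agonism was scored from calcium flux recorded over 180 s (1 read/s) after pintool compound addition, following a 10-cycle baseline. Cells were inducible force-coupled HEK293 TREx D1, plated overnight at 30 C and loaded with no-wash calcium dye.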
TRHR ag: TRH receptor (human) agonism; TRHR cells, calcium flux fluo-8, FDSS agonist mode; 360,000 tested, 0.18% active; P34981; activation, % at 2 µM; further: 0% is about no effect
Target sequence (P34981 whole entry, looked up): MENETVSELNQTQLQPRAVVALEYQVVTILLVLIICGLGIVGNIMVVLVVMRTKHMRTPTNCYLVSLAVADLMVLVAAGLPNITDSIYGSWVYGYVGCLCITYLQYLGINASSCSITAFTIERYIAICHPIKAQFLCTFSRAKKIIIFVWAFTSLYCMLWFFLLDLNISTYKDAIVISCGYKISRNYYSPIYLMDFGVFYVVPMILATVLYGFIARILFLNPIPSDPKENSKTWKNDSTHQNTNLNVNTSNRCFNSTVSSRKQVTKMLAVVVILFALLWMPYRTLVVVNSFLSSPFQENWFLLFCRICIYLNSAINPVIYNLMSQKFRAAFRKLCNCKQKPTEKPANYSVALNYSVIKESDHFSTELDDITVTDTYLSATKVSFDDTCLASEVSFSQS
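Fluo-8-loaded TRHR cells; 10 s baseline, compound added, kinetic Ca2+ fluorescence read 1/s, agonist mode.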
TRHR PAM: TRH receptor (human) allosteric enhancement. P34981. TRHR cells, fluo-8 calcium fluorescence, EC20 TRH enhancement. enhancement, % at 2 µM. 360,000 tested, 0.66% active; in the data active means enhancement above about 30%; further: 0% is about no effect
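Enhancer read-out: after compound pinning and an initial kinetic agonist-mode read, an EC20 of TRH (10 nM final) was injected and fluo-8 calcium signal (Ex 480/Em 530) followed at 1 s/cycle for 100 cycles in TRHR-expressing cells.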
D1 potentiator: human D1 dopamine receptor positive modulation | P21728 | potentiation, % at 10 µM | HEK293 TREx D1 cells, calcium flux, dopamine EC20 potentiation | 360,000 tested, 0.036% active; in the data active means potentiation above about 30%; further: 0% is about no effect
The depositor's hits bear a star; · = no result given. Most compounds without a hit are left out; they make up all but 4.6% or so of the library. Unless noted, no stated cut-off is given here; in the data, active means activation above about 30%; inactive means the rest.

SMILES	D1 antag	D1 ag	TRHR ag	TRHR PAM	D1 potentiator
Cc1ccc(C)c(N2CCN(C(=O)Cn3cnc4nc5c(cc4c3=O)CCCC5)CC2)c1	0.2	8.3	0.0	-0.4	-0.4
COC(=O)[C@@H](NC(=O)c1ccc(OC2CCN(Cc3ccccn3)CC2)cc1)C(C)C	1.2	4.2	0.7	-5.9	-1.4
Cc1ccc(SCc2nc(-c3ccc(C(=O)Nc4cc(C)ccc4C)cc3)oc2C)cc1	1.3	5.0	-0.8	4.2	-2.0
COc1cc2c(cc1OC)C(COc1cc(C)cc(C)c1)N(C(=O)C(C)(C)C)CC2 (configuration not stated)	12.4	2.8	-0.2	1.0	2.5
COc1ccc(NS(=O)(=O)c2ccc(NC(=O)c3ccccn3)cc2)cc1	-39.5*	11.0	0.1	3.5	-9.0
CCS(=O)(=O)N1CCc2cc(C(=O)Nc3ccc(OC)c(Cl)c3)ccc21	-28.1	1.6	0.1	-4.0	-3.0
Cc1ccc(S(=O)(=O)N2CCOC2CNC(=O)C(=O)NCCN(C)C)cc1 (configuration not stated)	10.0	0.8	0.8	36.8*	7.2
CCCCN(CCCC)S(=O)(=O)c1ccc(C(=O)Nc2sc3c(c2C(N)=O)CCN(CC)C3)cc1	6.1	78.5*	17.2	27.7	1.6
CCOC(=O)c1sc(NC(=O)c2cccc(S(=O)(=O)N(CC)CC)c2)cc1C	-16.7	1.5	4.9	-2.5	-4.6
COc1cc2cncc(Cc3ccc(Cl)cc3)c2cc1OC	-44.8*	5.2	-0.3	1.4	0.1
COc1ccccc1/C=C/C(=O)c1ccccc1	3.0	0.6	-1.3	-4.0	-5.7
Cc1cc(C)n(-c2nc(C)c(C)c(=O)n2CC(=O)Nc2ccc(Cl)c(Cl)c2)n1	·	-2.7	0.2	-3.5	4.9
CCOc1cc(C(=S)N2CCOCC2)ccc1OS(=O)(=O)c1ccc(OC)cc1	-2.9	13.7	-0.4	-6.1	-10.9
Cc1cccc(CC2C(=O)Nc3ccccc32)c1 (configuration not stated)	-10.6	7.8	-0.2	0.1	-0.2
CCN(CC)c1ccc2cc(C(=O)NCc3ccc(F)cc3)c(=N)oc2c1	-28.9	170.1*	34.0*	-1.5	-10.6
Cn1cccc1/C=C1\CC(C(C)(C)C)C/C(=C\c2cccn2C)C1=O (configuration not stated)	-7.7	122.8*	-2.8	8.6	2.2
CCOc1ccccc1NC(=O)COC(=O)CNS(=O)(=O)c1ccc(C)cc1	-16.4	-0.9	0.5	2.4	-1.9
COc1ccc(S(=O)(=O)c2c(Nc3cccc(C)c3C)sc(C(=O)c3ccccc3)c2N)cc1	-27.1	37.9*	2.0	-0.3	0.6
CCCn1c(SCC(N)=O)nnc1-c1ccco1	-55.0*	0.6	-0.9	7.3	-1.0
CS(=O)(=O)NCC(c1ccco1)N1CCN(c2ccccc2)CC1 (configuration not stated)	·	4.6	0.7	1.7	-2.0
Cc1ccc(SCc2nnc(NC(=O)c3ccccc3)s2)cc1	-42.4*	1.7	-2.9	3.0	-6.8
CCN(CC)c1ccc(/C=C2\C(=N)N3N=C(CC(=O)N4CCOCC4)SC3=NC2=O)cc1	11.6	115.3*	33.7*	-5.0	-0.2
CCC1Oc2ccccc2N(CC(=O)NCc2ccccc2)C1=O (configuration not stated)	0.8	1.5	-0.5	-0.7	-1.2
COc1ccc(NC(=O)Nc2sc(NS(=O)(=O)c3ccccc3)nc2C)cc1	-38.8*	4.0	-0.9	1.5	-3.5
COc1ccc(-n2c(/C=C/c3c(C)[nH]c4ccccc34)nc3ccccc3c2=O)cc1	-57.4*	0.5	-1.8	-1.3	-2.4
SMILES	D1 antag	D1 ag	TRHR ag	TRHR PAM	D1 potentiator
O=C(Nc1cc(Cl)ccn1)C1CCN(S(=O)(=O)c2cccs2)CC1	-30.6*	5.4	-0.3	0.1	-15.2
CCN1CCN(Cc2ccc(OCc3ccccc3)cc2)CC1	-12.7	37.8*	0.0	5.1	-6.2
CCCn1c(-c2cccc(Br)c2)nc2ccccc21	-35.3*	0.5	-2.5	2.6	-2.7
COc1ccc(S(=O)(=O)N(CCc2ccccc2)CC(=O)Nc2cccc(OC)c2)cc1	-31.2*	30.9*	-0.2	9.6	-0.2
Cc1ccccc1Cn1c2ccccc2c2cnn(CC(=O)NCCc3ccc(Cl)cc3)c(=O)c21	-2.4	0.4	-0.1	4.5	-4.2
OC(COc1ccccc1Cl)CN1CCN(CC(O)COc2ccccc2Cl)CC1 (configuration not stated)	-81.7*	99.0*	3.0	-5.3	-6.0
CCOC(=O)Cc1sc(N)nc1C	-21.8	2.2	1.4	-2.3	6.1
CCN(Cc1cccc(OC)c1)CC1CCCN(CCc2cccc(OC)c2)C1 (configuration not stated)	-38.9*	7.8	0.6	2.8	-7.8
Cc1ccc(-c2nc(S(=O)(=O)c3ccc(C)cc3)c(SCC(=O)Nc3ccc(F)cc3)o2)cc1	-60.9*	2.7	0.7	-1.4	0.1
CNc1nc(-c2ccc3c(c2)CCN3C(=O)c2ccccc2C)cs1	-6.2	-0.4	-0.6	10.7	1.2
CCC(=O)N(CC)c1nc(-c2ccc(OC)cc2)cs1	-47.1*	112.7*	-0.3	-5.2	-0.8
CC(=O)c1cccc(NC(=O)NNC(=O)c2ccc(-c3ccccc3)cc2)c1	0.4	3.6	0.5	4.0	-1.9
CCN1C(=O)N/C(=C/c2ccc(C)o2)C1=O	7.4	5.7	0.3	-1.1	-4.0
O=C(Cn1ncn2cccc2c1=O)NCc1cccc(Br)c1	2.2	1.3	-0.3	1.3	-0.2
CCSc1ncc(Cl)c(C(=O)Nc2ccc(S(=O)(=O)N3CCC(C)CC3)cc2)n1	-2.7	2.0	1.3	-5.2	0.8
O=C(CCc1ccccc1)Nc1ccc(F)c([N+](=O)[O-])c1	-17.6	9.8	-1.0	-4.0	-3.1
O=C(CCC(=O)N1CCN(c2ccccc2F)CC1)N1CCN(c2ccccc2)CC1	-61.5*	8.6	0.4	10.6	-3.2
Cc1cc(CN2CCN(c3cccc(C)c3C)CC2)cs1	12.0	13.4	0.0	5.6	-8.5
Cc1ccccc1NC(=O)CSc1nc(N)c(C#N)c(-c2cccs2)c1C#N	-9.1	6.8	1.7	1.4	0.2
O=C(Nc1cccc(Cl)c1)c1ccc2c(c1)CCN2S(=O)(=O)c1ccccc1	-19.6	1.5	15.5	7.5	3.1
COC(=O)c1ccc(NC(=O)COC(=O)CCC2CCCC2)cc1	-41.1*	13.5	-0.1	-3.4	·
